Data reported in PubChem BioAssay (EPA / NIEHS).
The source made the active and inactive calls. Rule for the calls: active = hit-call score of the fitted dose curve at least 0.9, where 1 is the maximum; inactive = score below 0.9.

Experiment: CCTE_Harrill_HTTr_Viability_MCF7: CCTE's 6-hour Cell Viability Assessment for the High-Throughput Transcriptomics (HTTr) Platform, in MCF-7 cells cultured in DMEM + 10% fetal bovine serum, Harrill Lab (AID 2284010)
Outline: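 PI exclusion, high-content imaging; 8-pt dilution series, 6 h exposure; bidirectional fit vs DMSO (neg. ctrl/baseline); gain of signal = loss of membrane integrity.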

Compound	outcome
CC(=O)c1ccccc1	inactive
O=C(O)CO	inactive
NC(=O)N(O)[C@@H]1COc2cc(OCc3ccccc3)ccc21	inactive
CCCCCCCCN(C)C	inactive
OC[C@H]1O[C@@H]2O[C@H]3[C@H](O)[C@@H](O)[C@@H](O[C@H]4[C@H](O)[C@@H](O)[C@@H](O[C@H]5[C@H](O)[C@@H](O)[C@@H](O[C@H]6[C@H](O)[C@@H](O)[C@@H](O[C@H]7[C@H](O)[C@@H](O)[C@@H](O[C@H]1[C@H](O)[C@H]2O)O[C@@H]7CO)O[C@@H]6CO)O[C@@H]5CO)O[C@@H]4CO)O[C@@H]3CO	inactive
CCCCCCCCCCCCCCO	inactive
O=C(N[C@H](CO)[C@H](O)c1ccc([N+](=O)[O-])cc1)C(Cl)Cl	inactive
CCCC(CCC)C(=O)O	inactive

Experiment: CCTE_Harrill_HTTr_Apoptosis_MCF7: CCTE's 6-hour Apoptosis Assessment for the High-Throughput Transcriptomics (HTTr) Platform, in MCF-7 cells cultured in DMEM + 10% fetal bovine serum, Harrill Lab (AID 2284011)
Outline: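 MCF-7 cells in DMEM + 10% fetal bovine serum were exposed to chemicals for 6 hours over an eight-point dilution series. Caspase-3/7 activation was imaged by high content imaging with CellEvent Caspase 3/7 Green; bidirectional fitting used DMSO as baseline.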

Compound	outcome
O=C(O)[C@H](O)[C@@H](O)C(=O)O	inactive
Cc1ccc(S(=O)(=O)NC(=O)NN2CCCCCC2)cc1	inactive
OCCNCCO	inactive
C[C@@H](Oc1ccc(CNC(=O)c2cccnc2Oc2ccc3c(c2)OCO3)c(F)c1)C(=O)O	inactive
CCCCCOC(C)=O	inactive
C[C@]12C=CC(=O)C=C1CC[C@H]1[C@@H]3C[C@@H](O)[C@](O)(C(=O)CO)[C@@]3(C)C[C@H](O)[C@@]12F	inactive
CC(C)CCCCCCOC(=O)C1CCCCC1C(=O)OCCCCCCC(C)C (configuration not stated)	inactive
O=C(O)c1cccc(C(=O)O)c1	inactive
C=CN1CCCC1=O	inactive
NNC(=O)c1ccncc1	inactive
CC(C)CC(C)O (configuration not stated)	inactive
NC(N)=O	inactive
Cn1cc[nH]c1=S	inactive
NC(=O)N1c2ccccc2C=Cc2ccccc21	inactive
CNC(C)=O	inactive
CCOC(N)=O	inactive
c1ccc2ncccc2c1	inactive

Compound	outcome
CC1(C)C(=O)N(Cl)C(=O)N1Cl	inactive
S=P(N1CC1)(N1CC1)N1CC1	inactive
c1ccc2c(c1)-c1cccc3c1c-2cc1ccccc13	inactive
CCCCCCCCCCCCCCCCOS(=O)(=O)O	inactive
OC(Cn1cncn1)(Cn1cncn1)c1ccc(F)cc1F	inactive
Nc1ccn([C@@H]2O[C@H](CO)[C@@H](O)[C@@H]2O)c(=O)n1	inactive
CCn1nc(C)c2c1C(=O)NCC(c1ccc(O)cc1)=N2	inactive
COS(C)(=O)=O	inactive
CCCCN1C(=O)[C@@H]([C@H](O)C2CCCCC2)NC(=O)C12CCN(Cc1ccc(Oc3ccc(C(=O)O)cc3)cc1)CC2	inactive
CC(=O)c1ccccc1	inactive
O=C(O)CO	inactive
NC(=O)N(O)[C@@H]1COc2cc(OCc3ccccc3)ccc21	inactive
CCCCCCCCN(C)C	inactive
OC[C@H]1O[C@@H]2O[C@H]3[C@H](O)[C@@H](O)[C@@H](O[C@H]4[C@H](O)[C@@H](O)[C@@H](O[C@H]5[C@H](O)[C@@H](O)[C@@H](O[C@H]6[C@H](O)[C@@H](O)[C@@H](O[C@H]7[C@H](O)[C@@H](O)[C@@H](O[C@H]1[C@H](O)[C@H]2O)O[C@@H]7CO)O[C@@H]6CO)O[C@@H]5CO)O[C@@H]4CO)O[C@@H]3CO	inactive
CCCCCCCCCCCCCCO	inactive
O=C(N[C@H](CO)[C@H](O)c1ccc([N+](=O)[O-])cc1)C(Cl)Cl	inactive
CCCC(CCC)C(=O)O	inactive
